A selection: hits, their analogues and other compounds. The true share with any hit is near 2.8%.
Six1-Eya2 blk – Six1/Eya2 interaction inhibition. AlphaScreen GST-Six1/His-Eya2 binding, biochemical; hits give low values. activity change, % (test concentration not listed). 360,000 compounds, 0.56% hits. AID 651725; in the data active means activity change below about -65%; inconclusive means mostly about -30% to -63%; further: on the % scale 0 is the no-effect control and ±100 the full control effect
Target sequence (O00167 whole entry, looked up): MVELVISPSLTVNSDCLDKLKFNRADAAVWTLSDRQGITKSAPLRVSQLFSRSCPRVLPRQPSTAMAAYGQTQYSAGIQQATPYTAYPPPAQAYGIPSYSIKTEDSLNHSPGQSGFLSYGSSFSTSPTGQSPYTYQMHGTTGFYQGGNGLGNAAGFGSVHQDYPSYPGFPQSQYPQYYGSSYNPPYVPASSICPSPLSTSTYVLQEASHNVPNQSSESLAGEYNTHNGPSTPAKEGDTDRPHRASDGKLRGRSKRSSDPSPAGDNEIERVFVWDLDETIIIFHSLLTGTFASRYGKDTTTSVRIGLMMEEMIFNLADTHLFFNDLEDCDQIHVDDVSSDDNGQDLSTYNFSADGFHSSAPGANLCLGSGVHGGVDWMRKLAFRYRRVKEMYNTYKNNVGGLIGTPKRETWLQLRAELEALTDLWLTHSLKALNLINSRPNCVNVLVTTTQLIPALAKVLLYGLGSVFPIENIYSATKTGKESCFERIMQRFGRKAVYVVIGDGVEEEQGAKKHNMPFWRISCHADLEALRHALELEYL
Target sequence (Q15475 whole entry, looked up): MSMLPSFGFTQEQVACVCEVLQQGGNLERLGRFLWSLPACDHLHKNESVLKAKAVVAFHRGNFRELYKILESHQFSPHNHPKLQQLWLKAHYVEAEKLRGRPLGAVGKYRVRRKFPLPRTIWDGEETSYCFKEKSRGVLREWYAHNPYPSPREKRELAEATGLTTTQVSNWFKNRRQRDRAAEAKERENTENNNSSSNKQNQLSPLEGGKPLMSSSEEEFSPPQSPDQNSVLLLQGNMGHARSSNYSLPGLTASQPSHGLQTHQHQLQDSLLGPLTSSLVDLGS
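Homogeneous AlphaScreen proximity assay pairing GST-Six1 with His-tagged Eya2 (added as 5X mix: 250 nM and 500 nM) in 50 mM Tris pH 8.0, 300 mM NaCl, 1 mM TCEP. Glutathione donor and nickel acceptor beads; 1 h, 37 °C, dark.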
CtBP-E1A blk – CtBP/E1A binding inhibition; AlphaScreen GST-E1A/His-CtBP binding, 1536-well; hits give low values; activity change, % (test concentration not listed); 340,000 compounds, 0.49% hits; in the data active means activity change below about -65%; inconclusive means mostly about -30% to -63%; further: on the % scale 0 is the no-effect control and ±100 the full control effect
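GST-E1A and His-tagged CtBP (125 nM each as 5X stock) were preincubated with pin-transferred compound for 2 h at 37 °C in the dark, then glutathione donor and nickel acceptor beads were added for 1 h before AlphaScreen reading.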
HepG2 tox – HepG2 cytotoxicity, counter-screen for TGF-b inhibitors; HepG2 CAGA-GFP viability, ATP luminescence, 18 h; Potency, µM (top dose mostly 46.1 µM), without a hit: at the highest dose activity change, negative = cytotoxicity, most hits filed as cytotoxic; 410,000 compounds, 0.76% hits; AID 588856; further: potency means the concentration at half of the fitted maximal effect
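CellTiter-Glo luminescence gave cytotoxicity after 18 hours at 37 degrees C. The cells were HepG2 CAGA-GFP in 1% FBS DMEM, stimulated with 500 pg/mL TGF-beta after compound addition. %Activity was normalised to no-cell wells (complete cell-killing) and DMSO (no toxicity), and curves were fitted and classified.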
S2 tox – cell viability loss in ATXN counter-screen | S2 cells (HEK-293 line with an ATXN2-luciferase reporter) viability, CellTiter-Fluor protease fluorescence, 24 h | Potency, µM (titrated, usually from 56.7 µM), actives largely listed as cytotoxic | 400,000 compounds, 0.49% hits | AID 651635; further: potency means the concentration at half of the fitted maximal effect; nearly all actives have a fitted effect of over 40% in size
ATXN2 expr inh – ATXN2 expression inhibition. HEK-293 ATXN2-luciferase reporter, luminescence, 24 h. Potency, µM (doses to about 57 µM), without a hit: at the top dose activity change, negative = inhibition, usual class: inhibitors. 360,000 compounds, 0.72% hits; further: potency means the concentration at half of the fitted maximal effect; on the % scale 0 is the no-effect control and ±100 the full control effect; nearly all actives have a fitted effect of over 55% in size
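ATXN2-luciferase reporter cells (luciferase flanked by upstream and downstream ATXN2 gene portions) were treated 24 h at 37 °C with compounds at up to 57 uM. SteadyGlo luminescence gave expression; GF-AFC fluorescence gave viability.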
TGFb SMAD3 inh – blocks TGF-b signaling. HepG2 CAGA-GFP TGF-b/SMAD3 reporter, GFP fluorescence, 18 h; TGF-beta stimulated, 500 pg/mL final. 410,000 compounds, 1.2% hits. Potency, µM (highest dose often 46.1 µM), inactives show top-dose activity, negative = inhibition, usual class: inhibitors; further: potency means the concentration at half of the fitted maximal effect; on the % scale 0 is the no-effect control and ±100 the full control effect; nearly all actives have a fitted effect of over 65% in size
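Using HEPG2 CAGA-GFP reporter cells at 1000 cells/well, we pinned test compounds, stimulated with recombinant TGF-beta (500 pg/mL final) and measured total well GFP after 18 h.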
Starred values were filed as active, the others as inactive; i = inactive; ? = inconclusive; / = not tested or not shown. Unless noted, the call rests on the fitted dose curve; in most records, active means well fitted curve in the direction sought with a large enough effect; inconclusive means small, poorly fitted or top-dose-only effect, or another doubt; inactive means no such curve, though single readings can be large; an effect the other way counts as inactive or inconclusive.

SMILES | Six1-Eya2 blk | CtBP-E1A blk | HepG2 tox | S2 tox | ATXN2 expr inh | TGFb SMAD3 inh
CCCCCCCN(c1ccccc1)C1C[C@H]2CCCC(=O)N3CC[C@@H](C1)[C@@H]23 (some centres not stated) | / | / | -61% | / | / | 14µM*
O=C(CCCSc1nc2ccccc2[nH]1)N1CCN(c2ccccc2)CC1 | -2 | 0 | -19% | i | 2% | -15%
Cc1nn(-c2nc3ccccc3[nH]2)c(=O)c2ccccc12 | -3 | -4 | 3.2µM* | i | 0.4µM* | -1%
COc1ccc(CCNC(=O)CCCCCNc2nc(=S)[nH]c3ccccc23)cc1OC | ? | -19 | 1% | i | -14% | 8%
NCCCC[C@H](NC(=O)[C@@H]1CCCN1C(=O)[C@@H]1CSSC[C@H](NC(=O)CNC(=O)CNC(=O)CN)C(=O)N[C@@H](Cc2ccc(O)cc2)C(=O)N[C@@H](Cc2ccccc2)C(=O)N[C@@H](CCC(N)=O)C(=O)N[C@@H](CC(N)=O)C(=O)N1)C(=O)NCC(N)=O | / | / | / | i | / | /
Cc1cc(Nc2cccc(C(F)(F)F)c2)nc2ccc(NC(=O)Cc3ccc(Cl)cc3)cc12 | / | / | 10µM* | i | 20µM* | ?
COc1ccc(C2c3ccc4ccccc4c3Oc3ncn(CCO)c(=N)c32)cc1 (configuration not stated) | -5 | 2 | -11% | ? | ? | 0%
CC(=O)c1cccc(NC(=O)CSc2nc3c(=O)n(C)c(=O)n(C)c3n2C)c1 | / | / | -1% | / | / | 8%
CC1CCCCN1C(=O)COC(=O)CSc1ccc(C(N)=O)cc1[N+](=O)[O-] (configuration not stated) | -7 | 3 | 12% | i | -7% | 16%
O=C1CC(c2cccc(Cl)c2)c2cc3c(cc2N1)CCC3 (configuration not stated) | -8 | -4 | -53% | ? | ? | 10µM*
CCOC(=O)CN(C)Cc1cn[nH]c1-c1ccc2cc(OC)ccc2c1 | 1 | -1 | -1% | i | -11% | -10%
CC(C)C[C@H](NC(=O)c1nc[nH]c1C(=O)NCC(=O)OC(C)(C)C)C(=O)OCc1ccccc1 | -2 | 0 | -49% | i | -14% | 11µM*
Cc1ccc(C)c(N2CCN(C(=O)CCn3c(=O)[nH]c4ccccc4c3=O)CC2)c1 | / | / | -30% | ? | -18% | ?
CCOC(=O)c1c(NC(=O)c2cccs2)sc2c1CC(C)(C)OC2 | -16 | -1 | 0.1µM* | i | -11% | -22%
CC(C)C(=O)NCC1CCC2(CCN(Cc3ccc(-c4cccc(Cl)c4)o3)CC2)O1 (configuration not stated) | / | / | / | i | / | /
Cc1ccc(SCC(CC(C)C)N2CCN(C)CCC2=O)cc1 (configuration not stated) | / | / | -21% | / | / | -7%
C[C@]12c3[nH]c4ccc(Cl)cc4c3CCN1C(=O)[C@@H](CC(=O)NCCN1CCOCC1)C[C@@H]2C(=O)N1CCOCC1 | -1 | 0 | -2% | i | 9% | 3%
CCOc1ccc(C(=O)Nc2cccc(-c3nc4cc(Cl)cc(Cl)c4o3)c2)cc1 | / | / | -28% | i | 7% | 6%
COc1c(OC(C)=O)ccc(/C=C/c2ccc3ccccc3n2)c1[N+](=O)[O-] | -27 | ? | -53% | 22µM* | -41% | ?
O=[N+]([O-])c1ccc(S(=O)Cc2ccccc2)c([N+](=O)[O-])c1 (configuration not stated) | ? | -23 | -115% | 21µM* | ? | 7.9µM*
COC[C@H](NC(=O)c1cnc(C)s1)C(=O)N[C@@H](COC)C(=O)N[C@@H](Cc1ccccc1)C(=O)[C@@]1(C)CO1 | / | / | / | / | 0.22µM* | /
Cc1cc(C(=O)CN2C(=O)c3ccccc3S2(=O)=O)c(C)n1C(C)C | -9 | -22 | -47% | i | 5µM* | -1%
CN(C(=O)CSc1nc2ccc(NC(=O)COc3ccccc3Cl)cc2s1)c1ccccc1 | / | / | -3% | i | 0% | 5%
NC(=O)c1ncn([C@@H]2O[C@H](CO)[C@@H](O)[C@@H]2O)c1O | / | / | / | / | 6% | /
CC(C)(C)n1ncc2c(=O)n(Cc3ccc([S+](=O)([O-])N4CCOCC4)cc3)cnc21 | / | / | -15% | / | / | 0%
SMILES | Six1-Eya2 blk | CtBP-E1A blk | HepG2 tox | S2 tox | ATXN2 expr inh | TGFb SMAD3 inh
Cc1nnc(N2CCCC(C(=O)NCCc3ccccc3)C2)c2nn(-c3ccccc3)c(C)c12 (configuration not stated) | / | / | -34% | 13µM* | -25% | -28%
CCOC(=O)COc1ccc(CC)cc1C(=O)c1ccn2nc(-c3ccc(F)cc3)cc2n1 | / | / | 0% | i | 2% | 0%
COC(=O)CNC(c1ccccc1)c1cc(Br)ccc1NC(=O)CNC(=O)OCc1ccccc1 (configuration not stated) | -20 | -8 | -35% | ? | -16% | ?
CCC(C)[C@@H](N)C(=O)N/N=C/c1cccc2nccnc12 (some centres not stated) | -87* | -71* | -5% | i | -25% | 24%
O=C(c1ccccc1)c1ccc(OCCCN2CCCC2)cc1 | 2 | -5 | 16µM* | i | 14% | 2%
CC(=O)C1=C(c2cccc([N+](=O)[O-])c2)N(C(C)=O)n2c(C)nnc2S1 | -9 | -15 | 11µM* | ? | ? | 11µM*
COc1ccc(-c2ccc(SC)nn2)cc1 | -3 | 0 | 7.1µM* | i | ? | -7%
COc1cc(/C=N/Nc2nncn2/N=C/c2ccc(O)c(OC)c2)ccc1O | -22 | ? | 10µM* | i | -19% | 4%
CN(C)CCNC(=O)COc1ccc(Cl)cc1Cl | 2 | 6 | -4% | i | 3% | -17%
COc1ccc(/C=C/C(=O)Nc2ccc(C)c(S(=O)(=O)N3CCOCC3)c2)cc1 | -7 | ? | -11% | ? | 22µM* | -14%
O=C(NCCN1CCC(n2c(=O)[nH]c3ccccc32)CC1)c1cccc(Cl)c1 | 4 | -17 | / | i | -19% | /
Oc1cccc(-c2c3nc(c(-c4cccc(O)c4)c4ccc([nH]4)c(-c4cccc(O)c4)c4nc(c(-c5cccc(O)c5)c5ccc2[nH]5)CC4)C=C3)c1 | / | / | / | 7.1µM* | -1% | /
O=C(Nc1nnc(SCc2ccc(F)cc2)s1)c1cccnc1Cl | 0 | -7 | 0% | i | 5% | -6%
FC(F)(F)c1ccccc1Cc1c(-c2ccco2)nc2ccc(Cl)cn12 | -23 | -17 | 6.3µM* | ? | -38% | ?
CCOc1cc(/C=C2\CN(C)C/C(=C\c3ccc(O)c(OCC)c3)C2=O)ccc1O | -7 | 0 | -55% | / | 3.2µM* | ?
O=C(O)c1cc(=O)c2c3nc4ccccc4oc-3cc(=O)c2[nH]1 | / | / | 3% | / | / | -4%
COC(=O)/C=C1\NC(=O)C(C)S1 (configuration not stated) | 0 | 1 | -24% | ? | -38% | 0.56µM*
Cn1c(CN2CCOCC2)nc2cc(NC(=O)c3ccccc3[N+](=O)[O-])ccc21 | / | / | 1% | i | 9% | -5%

Compound activity (PubChem)
